Values joined by “and” are separate entries in the source; they are usually repeats but may differ in a detail not shown here. Identical values can stand only once. This is part of a sample that, as a whole, favours compounds with a hit. Of some 83,000 tested, about 20% had one in any assay.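 Each cell line was grown in a 96-well plate and treated with one concentration of compound for 48 hours. Values below 10 were considered active.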 A number with no mark means an inactive call. Active and inactive are the calls of the source.

The first experiment concerns SR leukemia. Nature of the experiment: NCI-60 one-dose screen, 48 h (100 = growth as untreated, 0 = no growth, -100 = all killed). The conditions noted are these: 10 µM unless noted.
Regarding `CCOC(=O)C1C(C=C(C)C)C1(C)C` (centres undefined), the growth was 99.7%.
The same measure, in the same setting: the value for `O=C/C=C/c1ccco1` was 99.4%; that for `Cn1cc(-c2csc(-c3cn(CCCCN4CCOCC4)c4ccc(F)cc34)n2)c2cccnc21` was 37%; that for `CC(=O)Nc1nc2c(s1)C1=CC[C@H]3[C@@H]4CC[C@H](OC(C)=O)[C@@]4(C)CC[C@@H]3[C@@]1(C)CC2` was 21.5%.
On the same count and under the same terms, the result for `C[C@]12CC[C@H](O)C[C@@H]1CC[C@@H]1[C@@H]2CC[C@]2(C)OC(=O)CC[C@@H]12` reads 125%; that for `C[C@]12CCc3sc(Nc4ccc(O)cc4)nc3C1=CC[C@@H]1[C@@H]2CC[C@]2(C)C(=O)CC[C@@H]12`, 9.6% (active).
Turning to `O=C(O)C(Br)CBr` (centres undefined), the growth is 99%.
Same read-out and setting: the value for `Cc1cc[c-]cc1.Fc1c[c-]c(-c2ccccn2)c(F)c1.N#CCC[PH+](CCC#N)c1ccccc1.[Pt+2]` was 7.03% (active); that for `O=P(O)(Nc1ccccc1)Nc1ccccc1` was 104%.
On the same count and under the same terms, the value for `Cc1cc(N(CCCl)CCCl)ccc1C=Nc1ccc(-c2csc(-c3ccccc3)n2)cc1` was 31.4%.
`Oc1ccccc1C=NCCN=Cc1ccccc1O`: the growth was 98.5%.
Same read-out and setting: the value for `COC12CC3(C)C(C4=CC(=O)OC4)CCC3(O)C3CCC4=CC(=O)CCC4(CO1)C32` (centres undefined) was 117%.
Still for that read-out and setting: the result for `CC12CCC3C(CCC4CC(O)CCC43C)C1CCC2=O` (centres undefined) reads 86.1%.
Still for that read-out and setting: the value for `COc1cc(-c2ccc(N)c(OC)c2)ccc1N` was 143%; that for `COc1ccn(C)c(=O)c1C#N` was 90%.
For the compound `CCCCCCCCCCCCCCCC[N+](C)(C)Cc1ccccc1`, the growth is 5.4% (active) and -55% (active).
The same measure, in the same setting: the value for `Cc1nc2ccccc2c(=O)n1-c1ccccc1F` was 108%; that for `C[C@]12CC[C@H]3[C@@H](C[C@@H]4SC(Nc5ccccc5)=N[C@@]45C/C(=N/O)CC[C@]35C)[C@@H]1CCC2=O` was 2.15% (active); that for `N#CCN(CC#N)[N+](=O)[O-]` was 100%.
On the same count and under the same terms, the result for `O=C(O)c1ccccc1N(CCO)CCCl` reads 84.2%; that for `O=[N+]([O-])c1cc(Cl)c(Cl)cc1Cl`, 86.5% and 108%.
Still for that read-out and setting: the value for `CN1[C@@H](CC(=O)c2ccccc2)CCC[C@H]1CC(=O)c1ccccc1` was 111%; that for `O=Cc1cn(Cc2ccccc2)c2ccccc12` was 93%; that for `OCCN=Cc1c[nH]c2ccccc12` was 95.4%.
For `C=CC[PH+](c1ccccc1)c1ccccc1.C=CC[PH+](c1ccccc1)c1ccccc1.[Pt+2].[S-]c1nc2ccccc2[nH]1.[S-]c1nc2ccccc2[nH]1`, the growth is 4.38% (active).
In the case of `O=NN1CCCCC1`, the growth was 106%.
On the same count and under the same terms, the result for `COC(=O)C1=CCCN(C)C1` reads 99.7% and 110%; that for `CC[C@H](C)[C@H](NC(=O)[C@H]1CCCCN1C)C(=O)N(C)[C@H](C[C@@H](OC(C)=O)c1cccc(C(=O)N[C@@H](Cc2ccccc2)C[C@H](C)C(=O)OC)n1)C(C)C`, 12.2%.
Still for that read-out and setting: the result for `CC1(C)CN=C(NN=C(/C=C/c2ccc(C(F)(F)F)cc2)/C=C/c2ccc(C(F)(F)F)cc2)NC1` reads -57% (active).
With `Cc1ccc(P(=O)(O)O)cc1`, the growth is 97.9%.
The same measure, in the same setting: the result for `Nc1ccc2c(c1)Cc1cc(N)ccc1-2` reads 95%; that for `N#CCCc1ccccc1`, 91.8%; that for `CNC(=O)O/N=C(\SC)C(=O)N(C)C`, 72.2%.
Still for that read-out and setting: the result for `CCC1(CCSC#N)C(=O)NC(=O)NC1=O` reads 88.8%; that for `Oc1ccccc1C=NCCN=Cc1ccccc1O.[Fe]`, 73.2%; that for `CCCCCCCCCCCCCCCC[N+](C)(C)C`, -54.9% (active) and -48.6% (active).
For the compound `C[N+]1(C)CCCC1c1cccnc1` (centres undefined), the growth is 97.8%.

The subject of another experiment is RPMI-8226 leukemia. The description is as above. The conditions noted are these: 10 µM unless noted.
For the compound `CCOC(=O)C1C(C=C(C)C)C1(C)C` (centres undefined), the growth is 96.9%.
Still for that read-out and setting: the value for `O=C/C=C/c1ccco1` was 102%; that for `Cn1cc(-c2csc(-c3cn(CCCCN4CCOCC4)c4ccc(F)cc34)n2)c2cccnc21` was 49%; that for `CC(=O)Nc1nc2c(s1)C1=CC[C@H]3[C@@H]4CC[C@H](OC(C)=O)[C@@]4(C)CC[C@@H]3[C@@]1(C)CC2` was 30.8%.
Still for that read-out and setting: the value for `C[C@]12CC[C@H](O)C[C@@H]1CC[C@@H]1[C@@H]2CC[C@]2(C)OC(=O)CC[C@@H]12` was 102%; that for `C[C@]12CCc3sc(Nc4ccc(O)cc4)nc3C1=CC[C@@H]1[C@@H]2CC[C@]2(C)C(=O)CC[C@@H]12` was -24.5% (active); that for `O=C(O)C(Br)CBr` (centres undefined) was 103%.
Regarding `Cc1cc[c-]cc1.Fc1c[c-]c(-c2ccccn2)c(F)c1.N#CCC[PH+](CCC#N)c1ccccc1.[Pt+2]`, the growth is 14.6%.
Regarding `O=P(O)(Nc1ccccc1)Nc1ccccc1`, the growth was 91.8%.
Same read-out and setting: the value for `Cc1cc(N(CCCl)CCCl)ccc1C=Nc1ccc(-c2csc(-c3ccccc3)n2)cc1` was 77.3%; that for `Oc1ccccc1C=NCCN=Cc1ccccc1O` was 95.1%; that for `COC12CC3(C)C(C4=CC(=O)OC4)CCC3(O)C3CCC4=CC(=O)CCC4(CO1)C32` (centres undefined) was 118%.
As to `CC12CCC3C(CCC4CC(O)CCC43C)C1CCC2=O` (centres undefined), the growth was 100%.
The same measure, in the same setting: the value for `COc1cc(-c2ccc(N)c(OC)c2)ccc1N` was 96.5%.
Same read-out and setting: the value for `COc1ccn(C)c(=O)c1C#N` was 102%.
Take `CCCCCCCCCCCCCCCC[N+](C)(C)Cc1ccccc1`: the growth is -42.2% (active) and -50.1% (active).
The same measure, in the same setting: the result for `Cc1nc2ccccc2c(=O)n1-c1ccccc1F` reads 102%; that for `C[C@]12CC[C@H]3[C@@H](C[C@@H]4SC(Nc5ccccc5)=N[C@@]45C/C(=N/O)CC[C@]35C)[C@@H]1CCC2=O`, -1.41% (active); that for `N#CCN(CC#N)[N+](=O)[O-]`, 97.2%.
The same measure, in the same setting: the value for `O=C(O)c1ccccc1N(CCO)CCCl` was 103%.
Same read-out and setting: the value for `O=[N+]([O-])c1cc(Cl)c(Cl)cc1Cl` was 97.4% and 112%; that for `CN1[C@@H](CC(=O)c2ccccc2)CCC[C@H]1CC(=O)c1ccccc1` was 120%; that for `O=Cc1cn(Cc2ccccc2)c2ccccc12` was 61.2%.
Regarding `OCCN=Cc1c[nH]c2ccccc12`, the growth was 120%.
The same measure, in the same setting: the result for `C=CC[PH+](c1ccccc1)c1ccccc1.C=CC[PH+](c1ccccc1)c1ccccc1.[Pt+2].[S-]c1nc2ccccc2[nH]1.[S-]c1nc2ccccc2[nH]1` reads -19.1% (active).
For the compound `O=NN1CCCCC1`, the growth was 114%.
Same read-out and setting: the result for `COC(=O)C1=CCCN(C)C1` reads 106%.
For the compound `CC[C@H](C)[C@H](NC(=O)[C@H]1CCCCN1C)C(=O)N(C)[C@H](C[C@@H](OC(C)=O)c1cccc(C(=O)N[C@@H](Cc2ccccc2)C[C@H](C)C(=O)OC)n1)C(C)C`, the growth was 20%.
As to `CC1(C)CN=C(NN=C(/C=C/c2ccc(C(F)(F)F)cc2)/C=C/c2ccc(C(F)(F)F)cc2)NC1`, the growth is -26.8% (active).
Consider `Cc1ccc(P(=O)(O)O)cc1`, for which the growth is 112%.
Turning to `Nc1ccc2c(c1)Cc1cc(N)ccc1-2`, the growth is 68.6%.
On the same count and under the same terms, the value for `N#CCCc1ccccc1` was 111%.
Turning to `CNC(=O)O/N=C(\SC)C(=O)N(C)C`, the growth is 86%.
Regarding `CCC1(CCSC#N)C(=O)NC(=O)NC1=O`, the growth is 106%.
Still for that read-out and setting: the value for `Oc1ccccc1C=NCCN=Cc1ccccc1O.[Fe]` was 88.6%; that for `CCCCCCCCCCCCCCCC[N+](C)(C)C` was -14.9% (active) and -9.1% (active); that for `C[N+]1(C)CCCC1c1cccnc1` (centres undefined) was 99.4%.

For the origin of these results see PubChem BioAssay (NCI).
